Experimental findings from PubChem BioAssay (Tox21) are described below.

SMILES strings stand for the structures. Values joined by “and” are separate entries in the source; they are usually repeats but may differ in a detail not shown here. Equal entries are not always repeated. Inconclusive results are not listed. A structure can be active in one record and inactive in another. Active and inactive are the calls of the source. Unless noted, calls come from the whole dose curve; as a rule, active = well fitted curve in the direction sought with a large enough effect in the repeat runs; inconclusive = weak or mixed curves; inactive = no such curve, though single readings can be large; an effect the other way counts as inactive or inconclusive.

A short description of test [1]: A CellTox Green Cytotoxicity Assay to monitor cytotoxicity in HEK293 cells - 32 hour (AID 1224881). Note: nearly all actives have a fitted effect of over 40% in size. Note: potency is the fitted concentration of half-maximal effect. In outline: (§1)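 Dead-cell fluorescence measured kinetically: asymmetric cyanine dye, HEK293, 600 cells/well, 5 h settle, 23 nL cpd/DMSO, 37 C, reads 0–40 h every 8 h.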
Test [2] can be described thus: A CellTox Green Cytotoxicity Assay to monitor cytotoxicity in HepG2 cells - 0 hour (AID 1224882). Note: nearly all actives have a fitted effect of over 35% in size. In outline: (§2)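 First, HepG2 cells (600/well) mixed with reagent were plated; second, after 5 h at 37 C they received compounds via pintool; third, fluorescence was measured at 0 h through 40 h at 8 h intervals.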
A short description of test [3]: A CellTox Green Cytotoxicity Assay to monitor cytotoxicity in HepG2 cells - 32 hour (AID 1224883). Note: nearly all actives have a fitted effect of over 50% in size. In a few lines:
as §2

Test [4] can be described thus: A CellTox Green Cytotoxicity Assay to monitor cytotoxicity in HEK293 cells - 8 hour (AID 1224884). Note: nearly all actives have a fitted effect of over 35% in size. In outline:
as §1

The nature of test [5]: qHTS RealTime-Glo MT Cell Viability Assay in HepG2 cells - 16 hour (AID 1224885). Note: nearly all actives have a fitted effect of over 50% in size. Note: potency is the fitted concentration of half-maximal effect. In a few lines:
(§3)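 Cell number in HepG2 cultures estimated from NanoLuc luminescence generated by metabolic reduction of a prosubstrate by living cells. The homogeneous, nonlytic format allowed repeated reads at 0, 8, 16, 24, 32 and 40 h of compound exposure.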
(In general: qHTS replaces the single test concentration by a dilution series.)

Test [6] can be described thus: qHTS RealTime-Glo MT Cell Viability Assay in HEK293 cells - 24 hour (AID 1224886). Note: nearly all actives have a fitted effect of over 50% in size. Note: potency is the fitted concentration of half-maximal effect. In a few lines:
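Homogeneous bioluminescent viability format in HEK293 cells (600 cells/well). Following 5 h at 37 C/5% CO2, 23 nL compound was pintooled; the signal was measured repeatedly during 40 h incubation.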

Test [7] can be described thus: qHTS RealTime-Glo MT Cell Viability Assay in HEK293 cells - 8 hour (AID 1224887). Note: nearly all actives have a fitted effect of over 50% in size. Note: potency is the fitted concentration of half-maximal effect. In outline: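 600 HEK293 cells per well, dispensed already mixed with RealTime-Glo MT reagents. Compound dosing came 5 h later. The same wells were read for luminescence at 0, 8, 16, 24, 32 and 40 h of exposure at 37 C.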
Test [8] in a line: A CellTox Green Cytotoxicity Assay to monitor cytotoxicity in HEK293 cells - 16 hour (AID 1224888). Note: nearly all actives have a fitted effect of over 35% in size. In outline:
as §1

The nature of test [9]: A CellTox Green Cytotoxicity Assay to monitor cytotoxicity in HepG2 cells - 8 hour (AID 1224890). Note: nearly all actives have a fitted effect of over 45% in size. In outline: as §2
A short description of test [10]: qHTS assay to identify small molecule antagonists of the estrogen receptor alpha (ER-alpha) signaling pathway using the BG1 cell line in the presence of 0.1 nM 17-beta-estradiol - cell viability counter screen (AID 1259241). Note: nearly all actives have a fitted effect of over 40% in size. Note: potency is the fitted concentration of half-maximal effect. In outline: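 VM7Luc4E2, 4,000 cells/well, phenol red-free medium + 10% charcoal-stripped FBS; 24 hr plating; cpd + 0.1 nM E2 final, 22 hr 37C/5% CO2; CellTiter-Fluor 30 min, fluorescence.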

Test [11] can be described thus: qHTS assay to identify small molecule antagonists of the androgen receptor (AR) signaling pathway using the MDA cell line in the presence of 0.5 nM R1881 - cell viability counter screen (AID 1259242). Note: nearly all actives have a fitted effect of over 45% in size. Note: potency is the fitted concentration of half-maximal effect. In a few lines: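 qHTS format. MDA-kb2 (MMTV-luc, AR/GR responsive) + cpd + 0.5 nM R1881 final, 16 hr 37C/0% CO2 → CellTiter-Fluor 30 min → fluorescence intensity.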

Test [12] concerns the target Estrogen receptor (Homo sapiens) (UniProt P03372). The test can be described thus: qHTS assay to identify small molecule antagonists of the estrogen receptor alpha (ER-alpha) signaling pathway using the BG1 cell line in the presence of 0.1 nM 17-beta-estradiol (AID 1259244). Note: nearly all actives have a fitted effect of over 50% in size. Note: potency is the fitted concentration of half-maximal effect. In outline:
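Reporter is a stably transfected luciferase under four estrogen responsive elements in VM7Luc4E2 cells expressing native full-length ER-alpha; inhibition of 0.1 nM (final) 17beta-estradiol-driven signal over 22 h is read by luminescence.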

Test [13] is described as follows: qHTS assay to identify small molecule phospholipidosis (PLD) inducers (AID 1259344; active = well fitted curve in the direction sought with a large enough effect; an effect the other way counts as inactive or inconclusive). In outline: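 After 4 h attachment on collagen I, HepG2 cells were dosed with compound alongside LipidTOX Red, kept 24 h at 37 C, fixed, and imaged for lamellar phospholipid pits.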
Test [14] is described as follows: qHTS assay to identify small molecule HDAC inhibitors (AID 1259364). Note: potency is the fitted concentration of half-maximal effect.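 Note: wild-type HCT-116 cells with endogenous class I/II HDAC activity; nearly all actives have a fitted effect of over 45% in size.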 In a few lines:
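Quantitative high-throughput format: overnight-seeded HCT-116 cells got compounds for 2 hr at 37C; HDAC-Glo I/II reagent added, 30 min RT, luminescence measured.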

Test [15] in a line: qHTS assay to identify small molecule HDAC inhibitors - cell viability counter screen (AID 1259365). In a few lines:
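Luminescence from CellTiter-Glo, developed 30min at room temperature, reports viability of wild-type HCT-116 cells treated 2hr with compounds at 37 C and 5% CO2 after overnight plating.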

The nature of test [16]: qHTS assay to identify small molecule agonists of the sonic hedgehog signaling (Shh) pathway - cell viability counter screen (AID 1259366). Note: nearly all actives have a fitted effect of over 50% in size. Note: potency is the fitted concentration of half-maximal effect. In outline:
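Cytotoxicity counter screen run in the same wells as the Shh reporter assay. NIH/3T3 cells carrying a Gli1 response element–driven luciferase were treated with DMSO-dissolved compounds for 24hr, and live-cell protease activity was measured with CellTiter-Fluor.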

Test [17] can be described thus: qHTS assay to identify small molecule antagonists of the sonic hedgehog signaling (Shh) pathway - cell viability counter screen (AID 1259367). Note: nearly all actives have a fitted effect of over 55% in size. Note: potency is the fitted concentration of half-maximal effect. In outline: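 Conditioned medium drove Shh signaling in 3T3 Gli1-Luc cells exposed to compounds at 37C and 5% CO2. Viability was determined from CellTiter-Fluor fluorescence, with reagent incubated 1 hr after 23 hr of treatment.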

Test [18] is described as follows: qHTS assay to identify small molecule agonists of the sonic hedgehog signaling (Shh) pathway (AID 1259368; calls by dose curve;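 note: NIH/3T3-derived 3T3Gli1-Luc cells carrying a stable Gli1-driven firefly luciferase reporter; series mostly up to about 92 µM; nearly all actives have a fitted effect of over 15% in size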). In outline:
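Quantitative high-throughput format using a Gli1-driven firefly luciferase reporter line derived from NIH/3T3 cells. After a 24 hr compound treatment at 37 C and 5% CO2, luminescence reported Gli1 response element activity.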

The nature of test [19]: qHTS RealTime-Glo MT Cell Viability Assay in HepG2 cells - 0 hour (AID 1224889). Note: nearly all actives have a fitted effect of over 50% in size. In outline:
as §3

For test [20], the target named is Androgen receptor (Homo sapiens) (UniProt P10275). As to the kind of experiment: qHTS assay to identify small molecule antagonists of the androgen receptor (AR) signaling pathway using the MDA cell line in the presence of 0.5 nM R1881 (AID 1259243). Note: nearly all actives have a fitted effect of over 50% in size. In a few lines:
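Antagonist mode quantitative HTS in MDA-kb2 MMTV-luciferase cells, agonist R1881 at 0.5 nM final, 16 hr exposure at 37C and 0% CO2, luminescent detection.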

Estrogen receptor (Homo sapiens), sequence (P03372 whole entry, looked up): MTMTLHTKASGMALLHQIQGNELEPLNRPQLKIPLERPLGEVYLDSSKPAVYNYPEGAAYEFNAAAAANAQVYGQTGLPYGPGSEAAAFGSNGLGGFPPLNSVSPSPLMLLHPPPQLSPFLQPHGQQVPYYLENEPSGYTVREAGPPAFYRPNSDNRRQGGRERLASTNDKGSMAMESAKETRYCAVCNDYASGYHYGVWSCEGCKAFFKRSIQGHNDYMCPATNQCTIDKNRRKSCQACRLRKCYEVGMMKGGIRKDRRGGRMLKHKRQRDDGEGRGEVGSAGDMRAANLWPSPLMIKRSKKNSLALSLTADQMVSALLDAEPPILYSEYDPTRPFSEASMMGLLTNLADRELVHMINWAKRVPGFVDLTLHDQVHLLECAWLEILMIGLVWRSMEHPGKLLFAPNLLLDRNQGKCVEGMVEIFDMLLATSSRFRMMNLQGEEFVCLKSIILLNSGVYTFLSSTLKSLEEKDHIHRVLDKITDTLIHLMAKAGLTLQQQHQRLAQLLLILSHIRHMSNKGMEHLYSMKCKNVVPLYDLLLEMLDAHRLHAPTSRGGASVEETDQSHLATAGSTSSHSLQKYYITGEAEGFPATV
Androgen receptor (Homo sapiens), sequence (P10275 whole entry, looked up): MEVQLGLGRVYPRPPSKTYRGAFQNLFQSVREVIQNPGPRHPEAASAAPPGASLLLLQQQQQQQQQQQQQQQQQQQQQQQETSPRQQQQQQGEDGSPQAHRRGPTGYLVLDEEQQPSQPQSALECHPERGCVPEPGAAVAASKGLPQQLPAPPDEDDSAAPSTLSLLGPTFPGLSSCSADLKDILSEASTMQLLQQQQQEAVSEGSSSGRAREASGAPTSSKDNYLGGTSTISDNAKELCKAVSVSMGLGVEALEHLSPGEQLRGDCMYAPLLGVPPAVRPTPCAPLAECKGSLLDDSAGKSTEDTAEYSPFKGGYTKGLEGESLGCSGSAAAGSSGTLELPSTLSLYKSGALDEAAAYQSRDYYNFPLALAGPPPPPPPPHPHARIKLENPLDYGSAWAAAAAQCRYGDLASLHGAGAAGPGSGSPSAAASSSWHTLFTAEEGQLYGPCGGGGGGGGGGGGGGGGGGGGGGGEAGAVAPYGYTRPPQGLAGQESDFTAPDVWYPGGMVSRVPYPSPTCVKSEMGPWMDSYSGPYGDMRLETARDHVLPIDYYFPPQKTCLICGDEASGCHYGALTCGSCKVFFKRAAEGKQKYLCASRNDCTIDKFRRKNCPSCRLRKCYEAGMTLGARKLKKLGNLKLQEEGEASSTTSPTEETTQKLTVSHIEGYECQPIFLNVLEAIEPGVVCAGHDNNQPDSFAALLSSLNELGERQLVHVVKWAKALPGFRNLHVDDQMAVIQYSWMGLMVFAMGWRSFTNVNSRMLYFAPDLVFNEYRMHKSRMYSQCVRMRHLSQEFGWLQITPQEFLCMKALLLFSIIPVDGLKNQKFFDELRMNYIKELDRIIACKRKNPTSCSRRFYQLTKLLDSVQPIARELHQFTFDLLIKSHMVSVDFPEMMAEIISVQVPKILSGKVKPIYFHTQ

Regarding `NC(=O)c1cccnc1`, the Potency result in [1], in test [2], in test [3], in [4], in test [5] and in test [6] was “inactive” throughout. Further, the Potency result in test [7], in [8], in test [9], in [10], in [11] and in test [12] was “inactive” throughout. For the same molecule, the Potency entry in test [13], in test [14], in test [15], in [16] and in test [17] was “inactive” each time. Further, the call in test [18] was inactive.
Turning to `Cc1ncc([N+](=O)[O-])n1CCO`, the Potency result in test [1], in test [2], in test [3], in test [4], in test [5] and in test [6] was “inactive” throughout. The Potency result in test [7], in [8], in test [9], in [10], in test [11] and in test [12] was “inactive” throughout. For the same molecule, the Potency result in test [13], in [14], in test [15], in test [16] and in test [17] was “inactive” throughout. Besides, the molecule was called inactive in [18].
In the case of `NS(=O)(=O)c1cc2c(cc1Cl)NCNS2(=O)=O`, the Potency entry in [1], in [2], in test [3], in test [4], in test [5] and in test [6] was “inactive” in each case. Moreover, the Potency entry in test [7], in test [8], in test [19], in test [9], in test [10] and in test [11] was “inactive” throughout. Besides, the Potency result in test [12], in test [13], in test [14], in test [15], in test [16] and in [17] was “inactive” throughout. Also, the molecule was called inactive in test [18].
With `CN1CCc2cccc3c2[C@H]1Cc1ccc(O)c(O)c1-3`, the Potency in test [1] is 55.5 µM (active) and inactive; in test [5] it was 49.5 µM (active) and 18.3 µM (active) and 23.9 µM (active); in [6] it was 14 µM (active) and 8.17 µM (active) and 23.9 µM (active); in test [7] it was 24.8 µM (active) and 14.5 µM (active); in test [10], 49.1 µM (active) and 20.4 µM (active); in test [11] it was 55 µM (active) and 22.8 µM (active). Further, the Potency in [12] is 49.1 µM (active) and 11.9 µM (active); in test [16], 27.6 µM (active) and 22.8 µM (active); in test [17], 30.9 µM (active) and 18.1 µM (active) and 21.1 µM (active). Also, the Potency result in [2], in test [3], in test [4], in test [8], in test [9] and in test [13] was “inactive” each time. Also, the Potency result in test [14] and in test [15] was “inactive” throughout. In test [18], the call was inactive.
In the case of `CN(C)CCOC(C)(c1ccccc1)c1ccccn1` (centres undefined), the Potency result in test [1], in test [2], in test [3], in test [4], in test [5] and in test [6] was “inactive” throughout. In addition, the Potency entry in test [7], in test [8], in test [19], in test [9], in test [10] and in [11] was “inactive” in each case. Besides, the Potency result in test [13], in [14], in test [15], in test [16] and in test [17] was “inactive” each time. Further, in [18], the outcome was inactive.
For `CCCCOC(=O)c1ccc(O)cc1`, the Potency result in [1], in [2], in test [3], in [4], in [5] and in test [7] was “inactive” in each case. In addition, the Potency entry in test [8], in [9], in [10], in test [11], in test [20] and in test [13] was “inactive” in each case. Besides, the Potency result in test [15], in test [16] and in test [17] was “inactive” each time. The Potency in test [6] was 22.1 µM (active) and 19.5 µM (active); in test [14] it was 27.6 µM (active) and 30.6 µM (active). Besides, the result in [18] was inactive.
